We go through 30 compounds from PubChem BioAssay AID686979 (National Center for Advancing Translational Sciences (NCATS), 2013).

Among all 420,000 compounds or so, about 50,000 (12%) were called active. A call without a number means that no potency is given here. Inconclusive results (about 26%) are left out. The call rests on the fitted dose curve; in most records, active means well fitted inhibition curve with a large enough effect; inconclusive means small, poorly fitted or top-dose-only effect; inactive means flat fitted curve, though single readings scatter. The sample as a whole holds a higher share of actives than the screen did.
Potency means the concentration at half of the fitted maximal effect.

A short description of the assay: qHTS for Inhibitors of human tyrosyl-DNA phosphodiesterase 1 (TDP1): qHTS in cells in presence of CPT. Further: nearly all actives have a fitted effect of over 55% in size. To be noted: chicken DT40 Tdp1-/-;hTDP1 cells + 20 nM CPT, ATP luminescence, 48 h; series mostly up to 46.2 µM. In a few lines:
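Chicken DT40 Tdp1-/- cells stably complemented with human TDP1 were seeded at 400 cells/well in medium containing 20 nM camptothecin, exposed to pin-transferred compounds, and grown at 37 °C for at least 48 hr. Viability was read as ATP luminescence.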
(In qHTS, concentration-response curves come from the screen itself.)
With `CCCc1c(C)nc2c(Br)cccc2c1Cl`, the Potency result is “inactive”.

For the compound `Cn1c(CNC(=O)c2ccccc2F)nnc1SCc1ccc(F)cc1`, the Potency result was “inactive”.

Turning to `CCc1nc(SCC(=O)NNC(=O)c2ccc(C)cc2)c2ccccc2n1`, the Potency result is “inactive”.

For `CCOC(=O)c1c(NC(=O)c2ccc(S(=O)(=O)N3CCCC(C)C3)cc2)sc2c1CCN(C(C)C)C2` (stereo not given), the Potency was 8.2 µM (active).

`COc1ccccc1CN1CCN(Cc2cc(OC)c(OC)cc2OC)CC1`: the Potency result was “inactive”.

In the case of `O=C(CN1CCN(S(=O)(=O)c2ccc(F)cc2)CC1)NC1CC1`, the Potency entry was “inactive”.

As to `c1ccc(C(=NNc2nc3ccccc3s2)c2ccccn2)cc1`, the Potency was 0.164 µM (active).

Take `O=C(Oc1c(-c2ccco2)oc2ccccc2c1=O)c1cccnc1`: the Potency is 16.4 µM (active).

For `COc1cc(OC)cc(C(=O)Nc2nnc(SCC(=O)NCC3CCCO3)s2)c1` (stereo not given), the Potency result was “inactive”.

For `COc1cccc(/C=C/C(=O)OCC(=O)N2CCN(c3ccccc3)CC2)c1`, the Potency result was “inactive”.

`CCOC(=O)c1ccccc1C(=O)N1CCOCCOCCOCC1`: the Potency result is “inactive”.

As to `O=C(c1cnn(-c2ccc(Cl)cc2)c1)c1ccccc1O`, the Potency entry is “inactive”.

As for `O=C(COc1ccc2oc3c(c2c1)CCCC3)Nc1ccccn1`, the Potency entry was “inactive”.

On to `Cc1cc(C)cc(CN2CCc3nnc(C(NS(C)(=O)=O)C(C)C)n3CC2)c1` (stereo not given), for which the Potency result was “inactive”.

As for `CC1C(=O)Nc2ccccc2N1C(=O)c1c(F)cccc1F` (stereo not given), the Potency result was “inactive”.

Turning to `Cc1ccc(S(=O)(=O)N(C)C)cc1NC(=O)CN1c2cccc3cccc(c23)S1(=O)=O`, the Potency entry was “inactive”.

For the compound `Cc1cccc(-n2c(C)cc(/C=N/NC(N)=S)c2C)c1`, the Potency was 10.3 µM (active).

Take `O=C(Nc1ccccc1N1CCCCC1)c1ccc2nccnc2c1`: the Potency is 20.6 µM (active).

As for `CC(C)(C)N1CC(c2nc3ccccc3n2Cc2ccc(F)cc2)CC1=O` (stereo not given), the Potency result was “inactive”.

On to `Cc1cc2c(cc1S(=O)(=O)CCC(=O)NCc1ccccc1)OCC(=O)N2`, for which the Potency entry was “inactive”.

Consider `Cc1ccc(-n2c(CNc3ccc(F)cc3)nnc2SCC(=O)N2CCOCC2)cc1`, for which the Potency result is “inactive”.

Regarding `N/C(=N\OC(=O)c1ccc2c(c1)OCO2)c1ccc(Br)cc1`, the Potency entry was “inactive”.

For the compound `Cc1cccc(N2CCN(c3ccc(C(N)=O)cc3[N+](=O)[O-])CC2)c1C`, the Potency entry was “inactive”.

`N#Cc1c(NC(=O)CCCl)sc2c1CCCCC2`: the Potency is 18.4 µM (active).

On to `CCOC(=O)c1cccc(NC(=O)CCc2nnc3ccc(N4CCOCC4)nn23)c1`, for which the Potency result was “inactive”.

For `Cc1cc(C)n2nc(C(=O)OC(C)C(=O)c3cc(C)c(C)cc3C)nc2n1` (stereo not given), the Potency entry is “inactive”.

As for `CCCCSc1[nH]c(=O)c(C(=O)OCC)cc1C#N`, the Potency result was “inactive”.

For the compound `CCOc1ccc(NC(=S)N2CCCCCC2)cc1`, the Potency entry is “inactive”.

As to `O=C(NC1CCCCC1)n1c(=O)oc2cc(S(=O)(=O)N3CCCCC3)ccc21`, the Potency result is “inactive”.

In the case of `CN(CCc1ccccc1)c1ccc([N+](=O)[O-])cn1`, the Potency entry is “inactive”.
